{"source": "PubChem BioAssay (EPA / NIEHS)", "note": "Several values for one entry are separate records, joined by “and”; a condition that tells them apart may be missing. Identical values can stand only once. Some compounds were tested as several samples or in several runs, with calls that do not always agree. Activity calls are given as the source filed them. The calls were made as follows: active = hit-call score of the fitted dose curve at least 0.9, where 1 is the maximum; inactive = score below 0.9.", "data": [{"read-out": "Insulin Like Growth Factor 1 (IGF1), IGF1 (gene 3479)", "assay": "LTEA_HepaRG_IGF1: Life Technologies and Expression Analysis (LTEA) Assay for Insulin Like Growth Factor 1 (IGF1) using HepaRG (AID 2283506)", "details": "mRNA level, 48 h; actives raise or lower the signal", "method": "LTEA_HepaRG is a cell based, multiplexed-readout assay that uses HepaRG, a human liver cell line, with measurements taken at 48 hours after chemical dosing on a 96-well plate.LTEA_HepaRG_IGF1 is one of 102 assay component(s) measured in the LTEA HepaRG cell culture assay. It is a marker of Cell proliferation, survival, death.Data from the assay component LTEA_HepaRG_IGF1 was analyzed into 1 endpoint. This assay endpoint, LTEA_HepaRG_IGF1, was analyzed with bidirectional fitting relative to DMSO as the negative control and baseline of activity. Using a type of inducible reporter, measures of mRNA induction for gain or loss-of-signal activity can be used to understand regulation of transcription factor activity. To generalize the intended target to other relatable targets, this assay endpoint is annotated to the growth factor intended target family, where the subfamily is insulin-like.\nA total of 1060 chemcials from the ToxCast library were tested in eight-point concentration-response experiments. Cell culture and cytotoxicity assays were conducted at Thermo Fisher Scientific's Custom Services facility (Madison, WI). A single lot of human HepaRG cells (Thermo Fisher Scientific, Frederick, MD) was used for the cell culture experiments. 96-well format collagen type I coated plates of human HepaRG cells were prepared using established methods. Briefly, cryopreserved HepaRG cells were thawed, plated at a density of approximately 100,000 cells/well in HepaRG Thaw, Plate, and General Purpose media (HPRG770, Thermo Fisher Scientific), and incubated for 48 hours. 0.5% DMSO was selected as vehicle control to balance the requisite need of DMSO in HepaRG cultures to maintain differentiation (for example, baseline metabolism, proportions of hepatocytes vs. cholangiocytes), while enabling further hepatic receptor pathway activation (for example, PXR and CAR) in response to chemical exposure. 48 hours after plating, the culture medium was replaced with HepaRG Serum-Free Incudtion Media. Cells were exposed to each test chemical in duplicate and maintained in CO2 incubators for another 48 hours. Chemical plates were thawed to room temperature and 200x concentrations of treatment groups were prepared. 8-point conentration-reponse curves were made with the highest exposure at 100 uM, followed by half-log dilutions, all in 0.5% DMSO. Each test plate contained variouse controls, induction positive controls (1mM phenobarbital), cytotoxicity positive controls ([…] aflatoxin B1), vehicle controls (0.5% DMSO), and total lysis controls (0.5% DMSO). Cell morphology images were taken using an Essen IncuCyte FLR automated microscope, with six 96-well plates imaged in about 24 minutes. Images were captured and exported and JPEG files. Spent culture media was transfered to black-well plates for the LDH assay, and remaining media was sorted at -80 C for later use. Cells were treated with RLT buffer and frozen until shipped for gene expression analysis. Total RNA was isolated from the cell suspension in 75 uL of Buffer RLT (Qiagen, Germantown, MD 20874) by Quintiles/Expression Analysis (Durham, NC) using a custom isolation procedure. Total RNA from each plate well was transferred to a preamplification plate. Fluidigm's 96.96 Dynamic ArrayTM (Fluidigm, Amsterdam, the Netherlands) technology was used for gene expression analyses by quantitative reverse transcription polymerase chain reaction (qRT-PCR, performed by Quintiles/Expression Analysis, Durham, NC)89. Standard TaqManTM Assays (Applied Biosystems/ThermoFisher Scientific, Foster City, CA) were used to assess the expression of 93 genes selected based on their selectivity and sensitivity to important hepatic receptors known to be modulated by environmental chemicals; importance in human hepatocyte functionality; and hepatotoxicity. […]", "values": [{"smiles": "CCCN(CCC)c1c([N+](=O)[O-])cc(C(F)(F)F)cc1[N+](=O)[O-]", "outcome": "inactive"}, {"smiles": "OCCOc1ccccc1", "outcome": "inactive"}, {"smiles": "CN1CSC(=S)N(C)C1", "outcome": "inactive"}, {"smiles": "COc1nn(CSP(=S)(OC)OC)c(=O)s1", "outcome": "inactive"}, {"smiles": "CC1(C)C(C=C(Cl)Cl)C1C(=O)OC(C#N)c1ccc(F)c(Oc2ccccc2)c1", "note": "(stereo not given)", "outcome": "inactive"}, {"smiles": "N#Cc1c(Cl)c(Cl)c(Cl)c(C#N)c1Cl", "outcome": "inactive"}, {"smiles": "CNC(=O)CSP(=S)(OC)OC", "outcome": "inactive"}, {"smiles": "CCC(C)(C)C(=O)OC1=C(c2ccc(Cl)cc2Cl)C(=O)OC12CCCCC2", "AC50": "31.1 µM (active)"}, {"smiles": "CCOC1Oc2ccc(OS(C)(=O)=O)cc2C1(C)C", "note": "(stereo not given)", "AC50": "62.3 µM (active)"}, {"smiles": "COP(=S)(OC)Oc1ccc([N+](=O)[O-])cc1", "outcome": "inactive"}, {"smiles": "COP(=S)(OC)Oc1ccc(SC)c(C)c1", "outcome": "inactive"}, {"smiles": "CCOCN(C(=O)CCl)c1c(C)cccc1CC", "AC50": "76.4 µM (active)"}, {"smiles": "O=[N+]([O-])c1c(Cl)c(Cl)c(Cl)c(Cl)c1Cl", "AC50": "50 µM (active)"}, {"smiles": "CC1(c2ccc(Oc3ccccc3)cc2)OC(=O)N(Nc2ccccc2)C1=O", "note": "(stereo not given)", "AC50": "8.33 µM (active)"}, {"smiles": "N#CN", "outcome": "inactive"}, {"smiles": "Oc1cc(Cl)ccc1Oc1ccc(Cl)cc1Cl", "AC50": "69 µM (active)", "outcome": "inactive"}, {"smiles": "O=C(NC(=O)c1c(F)cccc1F)Nc1ccc(OC(F)(F)C(F)OC(F)(F)F)c(Cl)c1", "note": "(stereo not given)", "outcome": "inactive"}, {"smiles": "CCCN(CCOc1c(Cl)cc(Cl)cc1Cl)C(=O)n1ccnc1", "AC50": "24.4 µM (active)"}, {"smiles": "CCC(C)Nc1c([N+](=O)[O-])cc(C(C)(C)C)cc1[N+](=O)[O-]", "note": "(stereo not given)", "AC50": "48 µM (active)"}, {"smiles": "Clc1ccccc1-c1nnc(-c2ccccc2Cl)nn1", "outcome": "inactive"}, {"smiles": "CCN(CC)C(=O)SCc1ccc(Cl)cc1", "outcome": "inactive"}, {"smiles": "Cc1[nH]c(=O)n(C(C)(C)C)c(=O)c1Cl", "outcome": "inactive"}, {"smiles": "O=C1c2ccccc2C(=O)N1SC(Cl)(Cl)Cl", "outcome": "inactive"}, {"smiles": "CCC(C)(NC(=O)c1cc(Cl)c(C)c(Cl)c1)C(=O)CCl", "note": "(stereo not given)", "outcome": "inactive"}, {"smiles": "COP(=O)(OC)OC=C(Cl)Cl", "outcome": "inactive"}, {"smiles": "ClC1C(Cl)C(Cl)C(Cl)C(Cl)C1Cl", "note": "(stereo not given)", "AC50": "6.89 µM (active)"}, {"smiles": "CC(C)(C)C(O)/C(=C\\c1ccc(Cl)cc1Cl)n1cncn1", "note": "(stereo not given)", "AC50": "91.2 µM (active)"}, {"smiles": "O=[N+]([O-])/N=C1\\NCCN1Cc1ccc(Cl)nc1", "AC50": "23 µM (active)"}, {"smiles": "O=C(O)COc1ccc(Cl)cc1Cl", "outcome": "inactive"}, {"smiles": "CC(C)N(C(=O)COc1nnc(C(F)(F)F)s1)c1ccc(F)cc1", "outcome": "inactive"}, {"smiles": "Oc1ccc(Cl)cc1Cc1ccccc1", "outcome": "inactive"}, {"smiles": "CNC(=O)Oc1cccc(N=CN(C)C)c1", "outcome": "inactive"}, {"smiles": "O=S1OCC2C(CO1)C1(Cl)C(Cl)=C(Cl)C2(Cl)C1(Cl)Cl", "note": "(stereo not given)", "AC50": "42.2 µM (active)"}, {"smiles": "CNC(=O)/C=C(\\C)OP(=O)(OC)OC", "outcome": "inactive"}, {"smiles": "C[C@H]1[C@H](c2ccc(Cl)cc2)SC(=O)N1C(=O)NC1CCCCC1", "AC50": "40.1 µM (active)"}, {"smiles": "CNC(=O)Oc1ccccc1OC(C)C", "outcome": "inactive"}, {"smiles": "CC(C)(C)C(O)C(Oc1ccc(Cl)cc1)n1cncn1", "note": "(stereo not given)", "AC50": "16 µM (active) and 23.4 µM (active) and 14.4 µM (active)"}, {"smiles": "CCc1ccc(C(=O)NN(C(=O)c2cc(C)cc(C)c2)C(C)(C)C)cc1", "outcome": "inactive"}, {"smiles": "CC[C@H](C)[C@H]1O[C@]2(C=C[C@@H]1C)C[C@@H]1C[C@@H](C/C=C(\\C)[C@@H](O[C@H]3C[C@H](OC)[C@@H](O[C@H]4C[C@H](OC)[C@@H](O)[C@H](C)O4)[C@H](C)O3)[C@@H](C)/C=C/C=C3\\CO[C@@H]4[C@H](O)C(C)=C[C@@H](C(=O)O1)[C@]34O)O2", "note": "(tested in a mixture with another compound)", "AC50": "16 µM (active)"}]}]}
